From PubChem BioAssay AID720582 (The Scripps Research Institute Molecular Screening Center, 2013) come the findings set out here.

The whole screen tested about 370,000 compounds, of which about 2,300 (0.62%) were called active. This is one part of a sample in which actives are shown more often than they occur. Values without a mark were called inactive.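 The calls were made as follows: active = inhibition above a per-campaign cutoff equal to the mean of compounds falling between control-based bounds plus 3 SD (cut at about 20% in these data); inactive = the rest.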

Chain of Disintegrin and metalloproteinase domain-containing protein 10 (Homo sapiens) (O14672 214-748 limits assumed): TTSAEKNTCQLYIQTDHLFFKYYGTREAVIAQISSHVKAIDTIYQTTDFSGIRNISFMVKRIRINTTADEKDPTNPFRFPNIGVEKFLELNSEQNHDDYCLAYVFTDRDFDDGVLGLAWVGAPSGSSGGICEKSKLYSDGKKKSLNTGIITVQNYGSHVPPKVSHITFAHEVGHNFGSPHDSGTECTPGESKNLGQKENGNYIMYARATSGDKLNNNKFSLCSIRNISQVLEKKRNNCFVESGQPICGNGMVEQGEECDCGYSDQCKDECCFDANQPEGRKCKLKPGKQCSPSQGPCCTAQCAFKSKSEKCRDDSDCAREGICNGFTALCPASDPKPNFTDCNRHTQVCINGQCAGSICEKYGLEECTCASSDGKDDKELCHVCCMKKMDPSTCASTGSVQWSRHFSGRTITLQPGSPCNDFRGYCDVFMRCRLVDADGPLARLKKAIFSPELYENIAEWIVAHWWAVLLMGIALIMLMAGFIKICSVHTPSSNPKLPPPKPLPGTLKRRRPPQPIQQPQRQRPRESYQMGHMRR

This assay has as its target Disintegrin and metalloproteinase domain-containing protein 10 (Homo sapiens) (UniProt O14672). The assay is described as follows: human ADAM10 inhibitors, primary screen, biochemical, QFRET, HTS (AID 720582).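 Also: 0% = DMSO wells while the 100% control is not disclosed.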 Conditions: recombinant ADAM10, EDANS/DABCYL FRET peptide cleavage, 3 h; at 7 µM; hits give high values.
On to `COC(=O)C1CN(CCc2ccccc2)CCS(=O)(=O)N1Cc1cccc(Cl)c1` (stereo not given), for which the inhibition (usually the relative decrease from the control value, in per cent) is 2.53%. Consider `Cc1cc(=O)[nH]c(SCC(=O)Nc2ccc(Cl)cc2C)n1`, for which the inhibition was -0.31%. On to `C=C(C)C1CC23C(=O)C4(C(=O)c5ccccc5)C[C@@]5(C)CCC(CC2C1(C)C)(C4=O)C35OC` (stereo not given in full), for which the inhibition was -9.26%.

Turning to `COc1ccc(NC(=S)NCC2CCN(c3ccc(OC)cc3)C2)cc1` (stereo not given), the inhibition is 7.62%. Next, `CCCCCc1c(-c2cccc(Br)c2)ncn1CCc1ccccc1OC`: -0.06%; `O=C(NCCc1ccc(Cl)cc1Cl)c1cc([N+](=O)[O-])c[nH]c1=O`: 20.1% (active). For `COc1ccc(Cl)cc1NC(=O)CN(C)C(=O)c1ccc2n[nH]nc2c1`, the inhibition is -4.74%. The result for `Cc1cc(NS(=O)(=O)c2ccc(NC(=O)CSc3nnc(-c4ccc(C(C)(C)C)cc4)n3Cc3ccco3)cc2)nc(C)n1` reads 5.55%. As for `Cc1cccc(C(=O)N2CCc3c([nH]c4ccccc34)C2CC(C)C)n1` (stereo not given), the inhibition was -15.2%. `O=C(Nc1cc(F)cc(F)c1)OC1CCC12CCC(c1ccccc1)CC2` (stereo not given): the inhibition is 7.13%. In the case of `COc1cccc(CC2(CO)CCCN(Cc3nc(-c4cccs4)oc3C)C2)c1` (stereo not given), the inhibition is 0.04%. `Cc1ccc(NC(=S)NNC(=O)CSc2nnc(SCc3ccccc3Cl)s2)cc1`: the inhibition was 17.8%. Consider `CSc1ccc(C#N)cc1NC(=O)c1ccc(Cl)cc1`, for which the inhibition was 7.58%.

Turning to `CC(C)CNc1cccc2c1S(=O)(=O)N(Cc1cn(Cc3ccccc3C(F)(F)F)nn1)Cc1ccccc1O2`, the inhibition is -26.5%. Next, `Cc1cnc(C(=O)OCC(=O)NCCCc2ccccc2)cn1`: -1.14%; `CN(CCO)c1cccc2c1S(=O)(=O)N(Cc1cn(Cc3ccc(C(F)(F)F)cc3)nn1)Cc1ccccc1O2`: -6.76%; `Cc1csc(NC(=S)Nc2cccc(Cl)c2)n1`: 23.1% (active). Take `COc1ccc(CN(CCN2CCOCC2)C(=O)c2ccc(C)cc2)cc1OC`: the inhibition was -9.63%. In the case of `CCCCCN1CCCCC(NC(=O)C(C)CCC)C1=O` (stereo not given), the inhibition is -6.07%. Next, `C=CCN1C(C(=O)OC)CN(Cc2cn(Cc3ccccc3)nn2)CCS1(=O)=O` (stereo not given): 2.91%; `CCN(CC)c1ccc(/C=N/NC(=O)CNC(=O)c2cccs2)cc1`: -246%. In the case of `C=CCN(C(=O)[C@@H](CCCC)[C@@H](O)c1ccc(Cl)cc1)c1ccccc1`, the inhibition was 11.4%. For `COc1cc(C2CC(=O)N3CN(Cc4ccccc4)CSC3=C2C#N)ccc1OCc1ccccc1` (stereo not given), the inhibition was 27.5% (active). `CN(C)CC(=O)N[C@@H]1C[C@@H]2O[C@H](CO)CC[C@@H]2O[C@@H]1CCc1ccc(C#Cc2ccccc2)cc1`: the inhibition is 7.99%. For the compound `CC(=O)Nc1ccc(N2C(=O)C3C4CC(=O)C(c5ccccc54)C3C2=O)cc1` (stereo not given), the inhibition was -0.65%. On to `O=C(COC(=O)CCc1nc2ccccc2c(=O)[nH]1)Nc1ccc(N2CCOCC2)cc1`, for which the inhibition was 0.32%. The result for `Cc1cccc(N2C(=O)N3[C@H](c4ccc(F)cc4)[C@@H]4C(=O)N(C5CCCCC5)C(=O)[C@@H]4[C@]3(Cc3ccccc3)C2=O)c1` reads 5.39%; that for `Cc1cc(O)ccc1-c1cc(C(=O)NCc2cc(C(F)(F)F)cc(C(F)(F)F)c2)[nH]n1`, 20.5% (active); that for `O=S(=O)(c1ccc(Br)cc1)c1nc(-c2ccccc2)oc1NCc1cccnc1`, 4.12%. Turning to `c1ccc2c(CCN3CCNC[C@H]3Cc3cccc4ccccc34)cccc2c1`, the inhibition was 79% (active). Consider `COC(=O)[C@H](C(C)C)N1CCc2nnn(Cc3ccc(C)cc3)c2-c2ccccc2S1(=O)=O`, for which the inhibition was 5.83%.

Consider `CC(C)C(=O)Nc1cccc(NC(=S)NC(=O)C(c2ccccc2)c2ccccc2)c1`, for which the inhibition is 21.2% (active). For the compound `S=c1[nH]cc(-c2ccc(Cl)cc2)n1-c1ccccc1`, the inhibition is 22.5% (active).

Consider `C[C@@H]1CN([C@@H](C)CO)C(=O)c2cccc(NC(=O)Nc3cccc4ccccc34)c2O[C@H]1CN(C)S(=O)(=O)c1ccccc1F`, for which the inhibition was -24.8%.

As for `COc1cccc(/C=C2\CC3(OC(C)=O)CCCN2C3)c1` (stereo not given), the inhibition is 3.53%.
